Where a name gives a salt, the structure may show the parent alone.
System: HeLa
Test: nuclear count per well, robust Z-score vs DMSO; higher = more cells (less toxicity)
Conditions: 10 µM; 6 h
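Further: Hoechst-stained nuclei counted by automated confocal imaging of four fields per well in 384-well plates, with the robust Z-score based on the per-plate DMSO median and robust SD.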

Row | Compound | nuclear count per well
1 | O=c1[nH]cc(F)c(=O)[nH]1 [Fluorouracil (5-Fluorouracil)] | 0.702
2 | CN(C)CCC(c1ccc(Br)cc1)c1ccccn1 (stereo not given) [Brompheniramine Maleate] | 0.606
3 | C[n+]1ccccc1/C=N/O [Pralidoxime Chloride] | 0.0425
4 | CCN(CC)CCNC(=O)c1ccc(N)cc1 [Procainamide] | -0.0146
5 | CCCCCCCCCCCCCC(=O)N[C@H](C)[C@@H](O)c1ccccc1 [D-erythro-MAPP] | -0.426
6 | Cc1ccccc1C(OCCN(C)C)c1ccccc1 (stereo not given) [Orphenadrine Citrate] | -1.31
7 | Cc1nnc(C(C)C)n1C1C[C@H]2CC[C@@H](C1)N2CC[C@H](NC(=O)C1CCC(F)(F)CC1)c1ccccc1 (stereo in doubt) [Maraviroc] | 0.433
8 | Cc1cc(C(=O)NNCc2ccccc2)no1 [Isocarboxazid] | 0.132
9 | COc1cc(C)c(/C=C/C(C)=C/C=C/C(C)=C/C(=O)O)c(C)c1C [Acitretin] | 0.842
10 | COCCOc1nc(-c2ccc(Cl)c(Cl)c2)n(-c2ccc(NC(=O)CCl)cc2)n1 [MI 2 (MALT1 inhibitor)] | -2.56
11 | CCCC(=O)O[C@]1(C(=O)COC(C)=O)CC[C@H]2[C@@H]3C[C@H](F)C4=CC(=O)C=C[C@]4(C)[C@@]3(F)[C@@H](O)C[C@@]21C [Difluprednate] | 0.412
12 | CCCCc1oc2ccccc2c1C(=O)c1cc(I)c(OCCN(CC)CC)c(I)c1 [Amiodarone hydrochloride] | -0.0773
13 | CN[C@@H]1[C@H](O[C@H]2[C@H](O[C@H]3[C@H](O)[C@@H](O)[C@H](N=C(N)N)[C@@H](O)[C@@H]3N=C(N)N)O[C@@H](C)[C@]2(O)C=O)O[C@@H](CO)[C@H](O)[C@H]1O [Streptomycin Sulfate] | 0.805
14 | NC(=O)c1ncn([C@@H]2O[C@H](CO)[C@@H](O)[C@H]2O)n1 [Ribavirin] | 0.132
15 | CCCCC/C=C\C\C=C/C=C/C=C/CC(=O)CCCC(=O)O [5-Ketoeicosatetraenoic acid] | -0.142
16 | Cc1ccc(C(=O)c2cc(O)c(O)c([N+](=O)[O-])c2)cc1 [Tolcapone] | -0.498
17 | CC1(C)O[C@@H]2C[C@H]3[C@@H]4C[C@H](F)C5=CC(=O)CC[C@]5(C)[C@H]4[C@@H](O)C[C@]3(C)[C@]2(C(=O)CO)O1 [Flurandrenolide] | -0.309
18 | Nc1ccn(C[C@@H](CO)OCP(=O)(O)O)c(=O)n1 [Cidofovir] | 0.638
19 | CC(C)C[C@@H](N)C(=O)O [D-Leucine] | 0.876
20 | Clc1cccc(Cl)c1NC1=NCCN1 | -0.389

Row | Compound | nuclear count per well
21 | COc1ccc(-n2c(SCCCN3C(=O)c4cccc5cccc(c45)C3=O)nnc2-c2ccncc2)cc1 | 0.424
22 | O=C(O)c1cc(-c2ccc(F)cc2F)ccc1O [Diflunisal] | -0.935
23 | Cc1coc2c1C(=O)C(=O)c1c-2ccc2c1CCCC2(C)C [Tanshinone IIA] | -0.142
24 | CC(C(C)N1CC(=O)NC(=O)C1)N1CC(=O)NC(=O)C1 (stereo not given) | -2.95
25 | CCCCCC(=O)/C=C/C=C\C/C=C\C/C=C\CCCC(=O)O [15-Ketoicosatetraenoic acid] | -0.149
26 | CCCCC/C=C\C/C=C\C/C=C\C=C\[C@@H](O)CCCC(=O)O | -0.257
27 | CN1CC[C@@H](NC(=O)Nc2ccc(C#N)cc2)C[C@@H]1c1nc2ccccc2[nH]1 | -0.634
28 | Clc1ccc(CSC(Cn2ccnc2)c2ccc(Cl)cc2Cl)cc1 (stereo not given) [Sulconazole Nitrate] | 0.229
29 | CC(C)(C)NC[C@H](O)COc1nsnc1N1CCOCC1 [(S)-Timolol Maleate] | 1.14
30 | Nc1c2c(nc3ccccc13)CCCC2 | -1.02
31 | CC(C)c1c(C(=O)Nc2ccccc2)c(-c2ccccc2)c(-c2ccc(F)cc2)n1CC[C@@H](O)C[C@@H](O)CC(=O)O [Atorvastatin Calcium] | -1.3
32 | COC(=O)Nc1nc2cc(C(=O)c3cccs3)ccc2[nH]1 [Nocodazole] | -3.65
33 | CN/C(=N\CCSCc1nc[nH]c1C)NC#N [Cimetidine] | 0.352
34 | Cn1c(=O)n(-c2ccc(C(C)(C)C#N)cc2)c2c3cc(-c4cnc5ccccc5c4)ccc3ncc21 | 0.426
35 | CC(C)NCC(O)c1ccc(NS(C)(=O)=O)cc1 (stereo not given) | 0.48
36 | CC(C)NC[C@H](O)COc1cccc2ccccc12 [(S)-(-)-propranolol HCl] | 0.409
37 | OCCN1CCN(CCCN2c3ccccc3Sc3ccc(Cl)cc32)CC1 [Perphenazine] | -0.371
38 | C=CC[C@@H]1/C=C(\C)C[C@H](C)C[C@H](OC)[C@H]2O[C@@](O)(C(=O)C(=O)N3CCCC[C@H]3C(=O)O[C@H](/C(C)=C/[C@@H]3CC[C@@H](O)[C@H](OC)C3)[C@H](C)[C@@H](O)CC1=O)[C@H](C)C[C@@H]2OC [Tacrolimus (Fk506)] | -0.498
39 | CC[C@H](C)C(=O)O[C@H]1CCC=C2C=C[C@H](C)[C@H](CC[C@@H]3C[C@@H](O)CC(=O)O3)[C@H]21 [Mevastatin] | 0.784
40 | CN1CC2c3ccccc3Oc3ccc(Cl)cc3C2C1 (stereo not given) [Asenapine Maleate] | -0.443

— the supplement of paper PMC9844399
